target: Insulin receptor-related protein (Homo sapiens) (UniProt P14616); settings: at 1 µM;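 further: each reported figure is the mean of the IRR inhibition readings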
Sequence (P14616 27-742 limits assumed): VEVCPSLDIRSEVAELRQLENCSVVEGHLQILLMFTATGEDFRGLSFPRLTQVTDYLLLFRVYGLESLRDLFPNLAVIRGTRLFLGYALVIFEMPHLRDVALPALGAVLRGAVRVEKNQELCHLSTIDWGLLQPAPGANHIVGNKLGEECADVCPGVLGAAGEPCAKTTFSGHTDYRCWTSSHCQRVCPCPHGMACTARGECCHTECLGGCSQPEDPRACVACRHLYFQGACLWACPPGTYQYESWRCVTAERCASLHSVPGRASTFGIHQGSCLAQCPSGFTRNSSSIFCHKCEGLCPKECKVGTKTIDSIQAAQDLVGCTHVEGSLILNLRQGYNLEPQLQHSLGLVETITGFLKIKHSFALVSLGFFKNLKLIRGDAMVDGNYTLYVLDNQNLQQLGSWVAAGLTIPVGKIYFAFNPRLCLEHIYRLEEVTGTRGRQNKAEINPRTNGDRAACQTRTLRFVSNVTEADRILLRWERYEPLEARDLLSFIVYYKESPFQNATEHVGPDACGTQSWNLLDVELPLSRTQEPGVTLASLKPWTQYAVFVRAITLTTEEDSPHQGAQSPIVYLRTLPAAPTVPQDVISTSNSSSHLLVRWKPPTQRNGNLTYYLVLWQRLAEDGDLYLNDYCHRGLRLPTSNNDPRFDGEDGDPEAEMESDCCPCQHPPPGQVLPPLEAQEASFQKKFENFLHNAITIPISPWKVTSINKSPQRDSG
Sequence (P14616 747-1297 limits assumed): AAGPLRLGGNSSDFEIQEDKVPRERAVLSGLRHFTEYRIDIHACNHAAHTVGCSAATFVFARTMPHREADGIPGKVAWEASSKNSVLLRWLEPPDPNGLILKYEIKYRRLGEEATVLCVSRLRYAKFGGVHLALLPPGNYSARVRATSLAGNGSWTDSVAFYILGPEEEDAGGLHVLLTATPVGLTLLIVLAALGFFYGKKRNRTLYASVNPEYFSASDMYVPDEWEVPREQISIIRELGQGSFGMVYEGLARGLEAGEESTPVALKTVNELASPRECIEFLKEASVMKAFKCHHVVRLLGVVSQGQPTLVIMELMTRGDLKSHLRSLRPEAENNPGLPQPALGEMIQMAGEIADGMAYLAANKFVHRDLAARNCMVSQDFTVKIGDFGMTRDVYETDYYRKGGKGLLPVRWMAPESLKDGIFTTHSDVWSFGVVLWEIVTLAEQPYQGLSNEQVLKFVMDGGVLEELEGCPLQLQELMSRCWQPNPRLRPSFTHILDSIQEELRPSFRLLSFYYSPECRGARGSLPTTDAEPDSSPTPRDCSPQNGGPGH

Row | SMILES | inhibition [%]
1 | NC(=O)c1sc(-n2cnc3ccccc32)cc1OCc1ccccc1Br | 3.4
2 | CCS(=O)(=O)c1ccc(OC)c(Nc2nccc(N(C)c3ccc4c(C)n[nH]c4c3)n2)c1 | 4.55
3 | O=C(Nc1ccc(Oc2ccc3[nH]c(NC(=O)c4ccco4)nc3c2)cc1)Nc1cc(C(F)(F)F)ccc1F | 0.25
4 | COC(=O)c1ccc2c(c1)C(=Cc1cc(Br)c(O)c(Br)c1)C(=O)N2 | 1.64
5 | CCOc1nccc2c1nc(-c1nonc1N)n2CC | 2.48
6 | COC(=O)Nc1nc2cc(Oc3ccc(NC(=O)Nc4cccc(Br)c4)cc3)ccc2[nH]1 | -1.05
7 | CCn1c(-c2nonc2N)nc2c(C#CC(C)(C)O)nc(OCCNC)cc21 | 1.9
8 | NS(=O)(=O)c1cccc(-c2cc3ccncc3cc2OCc2ccccc2)c1 | 1.54
9 | NS(=O)(=O)c1ccc(N/N=C2\C(=O)Nc3ccc(Cl)cc32)cc1 | 3.42

target: T1, Tyrosine-protein kinase ITK/TSK (Homo sapiens) (UniProt Q08881); settings: at 0.1 µM
T1 sequence (whole entry): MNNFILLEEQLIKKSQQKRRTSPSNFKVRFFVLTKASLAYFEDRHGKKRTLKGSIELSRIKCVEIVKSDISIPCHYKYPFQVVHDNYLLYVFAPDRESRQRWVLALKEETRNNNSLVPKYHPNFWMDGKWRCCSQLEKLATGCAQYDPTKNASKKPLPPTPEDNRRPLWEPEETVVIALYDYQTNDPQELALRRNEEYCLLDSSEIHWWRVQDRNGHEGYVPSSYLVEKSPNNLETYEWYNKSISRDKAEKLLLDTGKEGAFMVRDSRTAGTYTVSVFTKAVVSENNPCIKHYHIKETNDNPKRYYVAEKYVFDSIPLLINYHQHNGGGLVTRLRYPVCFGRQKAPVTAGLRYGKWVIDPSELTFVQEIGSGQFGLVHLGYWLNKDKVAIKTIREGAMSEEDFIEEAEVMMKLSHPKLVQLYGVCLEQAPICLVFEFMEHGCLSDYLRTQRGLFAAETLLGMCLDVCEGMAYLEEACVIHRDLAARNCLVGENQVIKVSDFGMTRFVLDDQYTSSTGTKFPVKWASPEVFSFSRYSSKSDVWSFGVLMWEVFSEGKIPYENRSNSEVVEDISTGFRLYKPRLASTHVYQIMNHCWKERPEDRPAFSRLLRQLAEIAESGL

Row | SMILES | inhibition [%]
10 | ON=C1CCc2cc(-c3nc(C4CCNCC4)[nH]c3-c3ccncc3)ccc21 | 0.74
11 | CS(=O)(=O)Nc1cccc(-c2ccc3c(NC(=O)C4CC4)n[nH]c3c2)c1 | 0.53
12 | NS(=O)(=O)c1ccc(-c2cc3ccncc3cc2OCc2ccccc2)cc1 | 0.77
13 | [O-][S+]1CCN(Cc2ccc(-c3ccc4ncnc(Nc5ccc(OCc6ccccc6)c(Cl)c5)c4c3)o2)CC1 | 0.08
14 | N#Cc1c(NC(=O)c2ccccc2F)sc2c1CCCC2 | -1
15 | COc1cc2ncn(-c3cc(OCc4ccccc4S(C)(=O)=O)c(C#N)s3)c2cc1OC | 2.84
16 | NC(=O)c1cccc(Nc2nccc(Nc3cccc(F)c3)n2)c1 | -0.24
17 | CN(C)C(=O)O[C@H]1CN[C@H](C#Cc2cc3ncnc(Nc4ccc(OCc5cccc(F)c5)c(Cl)c4)c3s2)C1 | 1.49
18 | Cc1ccc(NC(=O)CC2CC2)cc1-c1ccc(C(=O)NCC2CC2)cc1 | 1.08
19 | CN(C)c1cc2c(Nc3ccc4c(cnn4Cc4ccccc4)c3)ncnc2cn1 | 1.37
20 | CN(c1ccc(NC(=O)Nc2ccc(OC(F)(F)F)cc2)cc1)c1ccnc(Nc2cccc(S(N)(=O)=O)c2)n1 | 10.6
21 | CCS(=O)(=O)c1ccc(OC)c(Nc2ncc(-c3cccc(OC)c3)o2)c1 | 1.61
22 | COc1cc(Nc2nccc(-c3cnn4ncccc34)n2)cc(OC)c1 | 0.74
23 | O=C1Nc2ccc(-c3cccnc3)cc2C1=Cc1cc(Br)c(O)c(Br)c1 | 1.58
24 | CN(C)C(=O)O[C@@H]1CN[C@@H](C#Cc2cc3ncnc(Nc4ccc(OCc5cccc(F)c5)c(Cl)c4)c3s2)C1 | 0.62
25 | Cc1nc(-c2ccccc2)n2nc(NCCCN3CCOCC3)ncc12 | 0.99
26 | COc1cc(/C=N/Nc2ncnc3c2cnn3C(C)C)ccc1O | 1.18

Row | SMILES | inhibition [%]
27 | COc1cccc(-n2nc(C)c3c(N/N=C(\C)c4ccncc4)ncnc32)c1 | 0.43
28 | Cc1ccc2c(-c3ccnc(Nc4ccc5c(c4)OCCO5)n3)c(-c3ccc(C(F)(F)F)cc3)nn2n1 | -1.23
29 | COc1cc2ncnc(Nc3ccc4c(cnn4Cc4ccccc4)c3)c2cc1OC | 0.88
30 | Cc1ccc2c(-c3ccnc(Nc4cccc(C(F)(F)F)c4)n3)c(-c3ccccc3)nn2n1 | 1.33
31 | Cc1cc(O)cc(C)c1/C=C/c1cncc(C(=O)N(C)C)c1 | 1.43
32 | Nc1ccc(C#Cc2cncnc2Nc2ccc(OCc3cccc(F)c3)c(Cl)c2)cc1 | 0.59
33 | Nc1nccc(-c2c(-c3ccc(F)cc3)ncn2CCCN2CCOCC2)n1 | 1.35
34 | N#Cc1cccc(Nc2nccc(-c3cnn4ncccc34)n2)c1 | 2.91
35 | NC(=O)c1sc(-n2cnc3ccccc32)cc1OCc1ccccc1Br | 1.35
36 | CCS(=O)(=O)c1ccc(OC)c(Nc2nccc(N(C)c3ccc4c(C)n[nH]c4c3)n2)c1 | 0.31
37 | O=C(Nc1ccc(Oc2ccc3[nH]c(NC(=O)c4ccco4)nc3c2)cc1)Nc1cc(C(F)(F)F)ccc1F | -2.86
38 | COC(=O)c1ccc2c(c1)C(=Cc1cc(Br)c(O)c(Br)c1)C(=O)N2 | 2.44
39 | CCOc1nccc2c1nc(-c1nonc1N)n2CC | 1.74
40 | COC(=O)Nc1nc2cc(Oc3ccc(NC(=O)Nc4cccc(Br)c4)cc3)ccc2[nH]1 | 1.01
41 | CCn1c(-c2nonc2N)nc2c(C#CC(C)(C)O)nc(OCCNC)cc21 | 0.63
42 | NS(=O)(=O)c1cccc(-c2cc3ccncc3cc2OCc2ccccc2)c1 | 1.77
43 | NS(=O)(=O)c1ccc(N/N=C2\C(=O)Nc3ccc(Cl)cc32)cc1 | 0.97

target: T1, Tyrosine-protein kinase ITK/TSK (Homo sapiens); settings: at 1 µM

Row | SMILES | inhibition [%]
44 | ON=C1CCc2cc(-c3nc(C4CCNCC4)[nH]c3-c3ccncc3)ccc21 | 0.87
45 | CS(=O)(=O)Nc1cccc(-c2ccc3c(NC(=O)C4CC4)n[nH]c3c2)c1 | 1.71
46 | NS(=O)(=O)c1ccc(-c2cc3ccncc3cc2OCc2ccccc2)cc1 | 0.35
47 | [O-][S+]1CCN(Cc2ccc(-c3ccc4ncnc(Nc5ccc(OCc6ccccc6)c(Cl)c5)c4c3)o2)CC1 | 1.13
48 | N#Cc1c(NC(=O)c2ccccc2F)sc2c1CCCC2 | 0.32
49 | COc1cc2ncn(-c3cc(OCc4ccccc4S(C)(=O)=O)c(C#N)s3)c2cc1OC | 11.5
50 | NC(=O)c1cccc(Nc2nccc(Nc3cccc(F)c3)n2)c1 | 2.4
51 | CN(C)C(=O)O[C@H]1CN[C@H](C#Cc2cc3ncnc(Nc4ccc(OCc5cccc(F)c5)c(Cl)c4)c3s2)C1 | 1.42
52 | Cc1ccc(NC(=O)CC2CC2)cc1-c1ccc(C(=O)NCC2CC2)cc1 | 1.47
53 | CN(C)c1cc2c(Nc3ccc4c(cnn4Cc4ccccc4)c3)ncnc2cn1 | 0.99
54 | CN(c1ccc(NC(=O)Nc2ccc(OC(F)(F)F)cc2)cc1)c1ccnc(Nc2cccc(S(N)(=O)=O)c2)n1 | 67.3
55 | CCS(=O)(=O)c1ccc(OC)c(Nc2ncc(-c3cccc(OC)c3)o2)c1 | 5.9
56 | COc1cc(Nc2nccc(-c3cnn4ncccc34)n2)cc(OC)c1 | 11.8
57 | O=C1Nc2ccc(-c3cccnc3)cc2C1=Cc1cc(Br)c(O)c(Br)c1 | 2.67
58 | CN(C)C(=O)O[C@@H]1CN[C@@H](C#Cc2cc3ncnc(Nc4ccc(OCc5cccc(F)c5)c(Cl)c4)c3s2)C1 | 0.1
59 | Cc1nc(-c2ccccc2)n2nc(NCCCN3CCOCC3)ncc12 | 1.89
60 | COc1cc(/C=N/Nc2ncnc3c2cnn3C(C)C)ccc1O | 5

Row | SMILES | inhibition [%]
61 | COc1cccc(-n2nc(C)c3c(N/N=C(\C)c4ccncc4)ncnc32)c1 | -0.01
62 | Cc1ccc2c(-c3ccnc(Nc4ccc5c(c4)OCCO5)n3)c(-c3ccc(C(F)(F)F)cc3)nn2n1 | 1.1
63 | COc1cc2ncnc(Nc3ccc4c(cnn4Cc4ccccc4)c3)c2cc1OC | 1.9
64 | Cc1ccc2c(-c3ccnc(Nc4cccc(C(F)(F)F)c4)n3)c(-c3ccccc3)nn2n1 | 1.69
65 | Cc1cc(O)cc(C)c1/C=C/c1cncc(C(=O)N(C)C)c1 | 1.94
66 | Nc1ccc(C#Cc2cncnc2Nc2ccc(OCc3cccc(F)c3)c(Cl)c2)cc1 | 1.02
67 | Nc1nccc(-c2c(-c3ccc(F)cc3)ncn2CCCN2CCOCC2)n1 | 2.18
68 | N#Cc1cccc(Nc2nccc(-c3cnn4ncccc34)n2)c1 | 21.1
69 | NC(=O)c1sc(-n2cnc3ccccc32)cc1OCc1ccccc1Br | 2.17
70 | CCS(=O)(=O)c1ccc(OC)c(Nc2nccc(N(C)c3ccc4c(C)n[nH]c4c3)n2)c1 | 1.96
71 | O=C(Nc1ccc(Oc2ccc3[nH]c(NC(=O)c4ccco4)nc3c2)cc1)Nc1cc(C(F)(F)F)ccc1F | 0.22
72 | COC(=O)c1ccc2c(c1)C(=Cc1cc(Br)c(O)c(Br)c1)C(=O)N2 | 3
73 | CCOc1nccc2c1nc(-c1nonc1N)n2CC | 3.31
74 | COC(=O)Nc1nc2cc(Oc3ccc(NC(=O)Nc4cccc(Br)c4)cc3)ccc2[nH]1 | 1.87
75 | CCn1c(-c2nonc2N)nc2c(C#CC(C)(C)O)nc(OCCNC)cc21 | 0.12
76 | NS(=O)(=O)c1cccc(-c2cc3ccncc3cc2OCc2ccccc2)c1 | 3.72
77 | NS(=O)(=O)c1ccc(N/N=C2\C(=O)Nc3ccc(Cl)cc32)cc1 | 4.1

From ChEMBL document CHEMBL1961873, “Compounds: GSK PKIS; Assays: Nanosyn kinase panel” (2012)
